The campaign covered roughly 310,000 compounds. About 2,200 (0.71%) showed an effect of 50% or more. Effects have a minus sign here. For the sample, strong results were picked, then their nearest neighbours and some compounds at random.
Molecular target: human ether-à-go-go-related gene (hERG) potassium channel (human, UniProt Q12809)
Assay: primary screen, population patch clamp on CHO cells stably expressing hERG; higher = less effect of the substance

Sequence of human ether-à-go-go-related gene (hERG) potassium channel (Q12809 whole entry, looked up): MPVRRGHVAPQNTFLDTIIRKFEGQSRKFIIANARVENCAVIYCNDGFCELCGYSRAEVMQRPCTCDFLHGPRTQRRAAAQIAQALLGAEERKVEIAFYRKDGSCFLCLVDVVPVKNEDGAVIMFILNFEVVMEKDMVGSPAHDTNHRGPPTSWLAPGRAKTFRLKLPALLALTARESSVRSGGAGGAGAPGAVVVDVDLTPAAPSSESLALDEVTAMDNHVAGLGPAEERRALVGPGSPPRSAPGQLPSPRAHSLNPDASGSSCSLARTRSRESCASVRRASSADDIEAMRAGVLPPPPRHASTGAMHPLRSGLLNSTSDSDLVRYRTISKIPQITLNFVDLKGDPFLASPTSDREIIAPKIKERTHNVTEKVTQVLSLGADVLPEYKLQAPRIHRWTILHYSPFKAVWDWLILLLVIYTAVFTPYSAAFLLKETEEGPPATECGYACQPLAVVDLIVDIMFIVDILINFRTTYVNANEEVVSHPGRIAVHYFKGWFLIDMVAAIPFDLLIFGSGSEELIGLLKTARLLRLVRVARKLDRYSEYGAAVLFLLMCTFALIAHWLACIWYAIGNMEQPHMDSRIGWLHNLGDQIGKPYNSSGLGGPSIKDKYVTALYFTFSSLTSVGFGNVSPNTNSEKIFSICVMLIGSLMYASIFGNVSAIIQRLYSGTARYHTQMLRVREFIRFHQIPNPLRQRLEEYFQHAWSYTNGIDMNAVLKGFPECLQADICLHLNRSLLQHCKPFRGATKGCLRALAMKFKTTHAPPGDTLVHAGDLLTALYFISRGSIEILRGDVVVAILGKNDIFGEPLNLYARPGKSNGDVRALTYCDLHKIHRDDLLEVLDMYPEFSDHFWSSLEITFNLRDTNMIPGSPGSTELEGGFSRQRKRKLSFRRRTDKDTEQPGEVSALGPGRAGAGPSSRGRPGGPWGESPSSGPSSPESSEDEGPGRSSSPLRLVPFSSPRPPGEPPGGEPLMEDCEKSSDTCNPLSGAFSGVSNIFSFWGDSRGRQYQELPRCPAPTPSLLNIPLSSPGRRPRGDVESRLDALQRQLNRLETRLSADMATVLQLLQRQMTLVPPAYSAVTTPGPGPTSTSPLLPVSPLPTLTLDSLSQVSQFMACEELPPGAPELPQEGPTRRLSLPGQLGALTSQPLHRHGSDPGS

Compound	hERG current change (%, negative = inhibition) at 1uM [%]
COc1cc(NC(=S)NC(=O)c2ccccc2F)ccc1NC(=O)c1ccco1	7.37
C=CCOC(=O)C1=C[C@H](c2ccc(C(F)(F)F)cc2)C[C@H](OCCCCO)O1	9.6
COc1ccc(/C=N/NC(=O)c2ccoc2C)cc1CN1CCN(c2ccc(F)cc2)CC1	-19.3
CC(C)(C)CC(=O)OCC(=O)Nc1cc(C(C)(C)C)nn1-c1ccccc1	-12.9
CCN1C(=C(C#N)C#N)C=Cc2cc(C)ccc21	14.9
COC(=O)C1=C(C)N(CCCCCC(=O)O)C(=O)NC1c1ccccc1 (stereo not shown)	2.67
Cc1ccc(/C=N/NC(=O)c2nnn(-c3nonc3N)c2CSc2ccccc2)cc1	11.4
N#Cc1cncc(-c2ccc3c(c2)OCCOCCOCCOCCOCCO3)n1	-95.2
Cl.O=C(O)CN1C2=NCCCN2c2ccccc21	15.8
CCC(Cc1ccccc1)NS(=O)(=O)c1csc(C(N)=O)c1 (stereo not shown)	22.5
C=CCn1c(SCC(=O)N(CC)C2CCS(=O)(=O)C2)nc2ccccc2c1=O (stereo not shown)	-81.6
O=C(CC1CCCCC1)c1c(O)c2ccccc2oc1=O	-4.69
COc1cc(Cl)c(CN2CCC(CO)(CCOc3ccccc3)CC2)cc1OC	-85.1
CCNC(=O)c1cc2c(=O)n3cccc(C)c3nc2n(CCc2ccccc2)c1=N	-90.7
CC(=O)NC(=S)Nc1ccccc1N1CCN(C(=O)c2ccccc2)CC1	10.6
Cc1ccc(-c2cn(-c3ccc(OC(F)F)cc3)c3[n+]2CCCCC3)cc1.[Br-]	-13.3
COc1ccc(-c2cc(C)no2)cc1S(=O)(=O)N(C)c1ccc(C)c(C)c1	9.2
Cc1ccc(N2CCN(C(=S)Nc3ccc(Cl)cc3)CC2)cc1	13.4
O=C(c1sc2cccc(F)c2c1Cl)N1CCN(c2ncccn2)CC1	-65.4
CCN1CCN(c2ccc(S(=O)(=O)N3CCCCC3)cc2NC(=O)c2cc3ccccc3o2)CC1	0.811
Cc1cccc(N(C(=O)c2nsc(Cl)c2Cl)C(C(=O)NC2CCCC2)c2ccc(O)cc2)c1C (stereo not shown)	10.1
CC1Sc2n(c3ccccc3[n+]2C)N=C1c1ccccc1.[Br-] (stereo not shown)	-16.8
COc1ccc2nc(C)cc(NCCN3CCOCC3)c2c1	12.3
CCN1CCN(C(c2ccc(OC)cc2)c2nnnn2Cc2ccc3c(c2)OCO3)CC1.Cl (stereo not shown)	-17.4
O=C(/C=C/c1ccc([N+](=O)[O-])cc1)N1CCN(Cc2ccccc2)CC1	-63.8
O=C(c1ccco1)N1CCN(c2nc3ccsc3c(=O)s2)CC1	-74.5

Compound	hERG current change (%, negative = inhibition) at 1uM [%]
Cc1ccc([N+](=O)[O-])c(OCCN2CCC(Cc3ccccc3)CC2)c1.O=C(O)C(=O)O	-25.9
Cc1cccc(OCC(O)Cn2c(=N)n(Cc3ccccc3)c3ccccc32)c1.Cl (stereo not shown)	-16.4
N#Cc1ccc(-c2ccc(OCC(O)CN3CCCCC3)cc2)cc1 (stereo not shown)	-52.1
CCN(CC)CCN1C(=O)Cn2c(C)c(C)c3cccc1c32.O=C(O)C(O)C(O)C(=O)O	-56.1
COc1ccc(C(=O)CSc2nnc(-c3cc4ccccc4cc3O)n2Cc2ccco2)cc1	-16.2
Cc1c(NC(=O)c2cc(-n3cnnc3)ccc2Cl)cccc1-c1nc2ccccc2s1	-9.7
COc1ccccc1NC(=O)c1ccc(COc2ccccc2Br)o1	13.8
COc1cc(C(=O)N2CCC(n3cnc4cc(F)ccc43)CC2)cc(OC)c1OC	-9.25
COc1cc(/C=N/NC(=O)c2ccccc2)ccc1O	-5.66
CCCn1c2ccccc2c2cnn(CC(=O)NCCN(C)C)c(=O)c21	-12.5
COc1nc(N(C)S(=O)(=O)c2ccc(C)cc2)nc(C)c1Br	16.5
CC1(c2ccc(OC(F)F)cc2)NC(=O)N(CC(=O)Nc2ccc(N3CCCCC3)cc2)C1=O (stereo not shown)	18
CCCCC(O)(CCN1CCOCC1)c1ccc(Cl)cc1.Cl (stereo not shown)	-51.3
CCCc1cc(NCCCN2CCOCC2)n2c(nc3ccccc32)c1C#N	-37
COc1ccccc1S(=O)(=O)Cc1ccc(C(=O)NCCN2CCCCCC2)o1	9.15
CC(Nc1nc(N2CCCCC2)nc2ccccc12)c1ccccc1 (stereo not shown)	-14.4
CCOc1ccccc1CN1CCC(CO)(CCOc2ccccc2)CC1	-66.8
Cl.OC(COc1ccccc1)CN1CCC(Cc2ccccc2)CC1 (stereo not shown)	-78
CC(C)c1ccc(C(N)=S)cc1	7.86
CCCC(=O)Nn1cnc2c(c1=O)C1(CCCCC1)Cc1ccccc1-2	7.68
COc1ccccc1C(=O)Nc1ccnn1C1CCN(Cc2ccc3nonc3c2)CC1	-61.8
Cc1cccc(CN2CCN(CC(=O)NCCCN3CCCC3=O)C2=O)c1	11.8
CCOC(=O)c1cnc2ccc(OCC)cc2c1N1CCN(C)CC1.Cl	-15.6
O=C(O)CCn1cc(/C=C/C(=O)c2ccc(Cl)cc2)c(-c2cccc(Br)c2)n1	14.7
Cc1ccc(NC(=O)C(c2ccccc2)N2CCN(CC(=O)NC3CC3)CC2)cc1Cl (stereo not shown)	-2.31
COCCN1C(=O)C(=O)/C(=C(/O)c2ccc(S(=O)(=O)N3CCCCC3)cc2)C1c1ccc(OC)cc1 (stereo not shown)	11.9

— publication PMC4336329 (PLoS ONE, 2015)
